Cycloheximide cs – Cycloheximide Counterscreen for Small Molecule Inhibitors of Shiga Toxin. cell reporter, cycloheximide protein synthesis inhibition counterscreen. 12% of 300,000 active. max response, %. AID 2314, 2010; in the data active means max response mostly above about 13%, no sharp cut-off; inactive means mostly below about 14%; further: read at 38.3 µM for the half of the compounds with a filed dose; 0% is about no effect
NS1 function inh – qHTS Assay for Inhibitors of Influenza NS1 Protein Function; 0.4% of 270,000 active; Potency, µM (doses to about 46.1 µM), without a hit: top-dose activity, positive = more growth; further: potency means the concentration at half of the fitted maximal effect; actives are rising curves; nearly all actives have a fitted effect of over 50% in size
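Compounds were scored for reversing the slow growth caused by influenza A NS1 in S. cerevisiae, measured by optical density at 600 nm. Assay medium contained 2% galactose at pH 6.0; NS1-free yeast of the same strain were the positive control.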
SARS PLpro yeast – qHTS of Yeast-based Assay for SARS-CoV PLP. Potency, µM (series often up to 32.9 µM), for the others: at the highest dose activity, positive = growth rescue, most hits filed as activators. 0.19% of 330,000 active. S. cerevisiae expressing SARS-CoV PLpro, growth rescue. AID 485353, 2010; further: potency means the concentration at half of the fitted maximal effect; 0% is about no effect; nearly all actives have a fitted effect of over 55% in size
Pf growth 96h – Primary qHTS for delayed death inhibitors of the malarial parasite plastid, 96 hour incubation | Potency, µM (highest dose often 28.7 µM), for the others: at the highest dose activity change, negative = inhibition, most hits filed as inhibitors | P. falciparum luciferase reporter growth, 96 h | AID 504834, 2011 | 6.9% of 320,000 active; active means well fitted inhibition curve with a large enough effect; inconclusive means small, poorly fitted or top-dose-only effect, or another doubt; inactive means no such curve, though single readings can be large or run the other way; further: potency means the concentration at half of the fitted maximal effect; on the % scale 0 is the no-effect control and ±100 the full control effect
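Cell-based qHTS: luciferase-tagged P. falciparum in erythrocytes (2% hematocrit, 0.05% parasitemia final) incubated with compounds for 96 hours, 37 C, 5% CO2; luciferase detection reagent then added and luminescence measured.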
Shiga inhibitor – A qHTS for Small Molecule Inhibitors of Shiga Toxin; AID 2315, 2010; inhibition, % at 38.7 µM; 9.2% of 290,000 active; Vero cells, Shiga toxin protein synthesis inhibition reporter; in the data active means inhibition mostly above about 28%, no sharp cut-off; inactive means mostly below about 43%; further: 0% is about no effect
Pf growth 48h – Primary qHTS for delayed death inhibitors of the malarial parasite plastid, 48 hour incubation; Potency, µM (doses to about 28.7 µM), for the others: at the top dose activity change, negative = inhibition, actives largely listed as inhibitors; P. falciparum luciferase growth in erythrocytes, 48 h; 5.9% of 310,000 active; AID 504832, 2011; active means well fitted inhibition curve with a large enough effect; inconclusive means small, poorly fitted or top-dose-only effect, or another doubt; inactive means no such curve, though single readings can be large or run the other way; further: potency means the concentration at half of the fitted maximal effect; on the % scale 0 is the no-effect control and ±100 the full control effect
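Firefly luciferase activity from engineered P. falciparum reports growth; inhibitors lower the luminescent signal. Cultures contained 2% hematocrit erythrocytes at 0.1% final parasitemia.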
Active calls of the source: *; [ ] = another dose, or the depositor's remark. In the library only some 21% were active in any assay of this set; here they are far more common. Unless noted, the call rests on the fitted dose curve.

For COC(=O)c1ccccc1NC(=O)c1sc(Cl)nc1C the results were Cycloheximide cs 14.7*, NS1 function inh -0.3%, SARS PLpro yeast -4.3%, Pf growth 96h -7.4%, Shiga inhibitor 79.6* and Pf growth 48h -1.7%.
CC(C)(C)C(=O)NC(=S)Nc1ccc(F)cc1 was read as Cycloheximide cs 30.9*, NS1 function inh 7.2%, SARS PLpro yeast inconclusive, Pf growth 96h inconclusive, Shiga inhibitor 87.2* and Pf growth 48h 41.9%.
Screening OCCNCc1cccc(OCc2ccc(Cl)cc2)c1 returned Cycloheximide cs 7.2, NS1 function inh 0.3%, SARS PLpro yeast 0.1%, Pf growth 96h 8.4%, Shiga inhibitor 25.5 and Pf growth 48h inconclusive.
Screening O=C(OCc1nnc(-c2ccccc2)o1)c1ccc(CO)cc1 returned Cycloheximide cs 16.5, SARS PLpro yeast 3.7%, Pf growth 96h 9.4%, Shiga inhibitor 30.0 and Pf growth 48h -14.1%.
`C=CCS/C(N)=N\N=C\c1cc(Br)cc([N+](=O)[O-])c1O` gave Cycloheximide cs 9.0, NS1 function inh -1.1%, SARS PLpro yeast -0.8%, Pf growth 96h 60.9%, Shiga inhibitor 15.1 and Pf growth 48h 50.7%.
Screening O=C(COc1ccc(Cl)cc1)N1CCCCC1 returned Cycloheximide cs 34.4*, NS1 function inh 4.4%, SARS PLpro yeast -7.2%, Shiga inhibitor 52.0* and Pf growth 48h 24.5%.
For Cc1ccc(-n2c(SCC(N)=O)nnc2-c2ccc(S(=O)(=O)N3CCCCC3)cc2)c(C)c1 the results were Cycloheximide cs -4.2, NS1 function inh 5.5%, SARS PLpro yeast 20.8%, Shiga inhibitor -13.2 and Pf growth 48h -25.5%.
`CCOC(=O)c1c(-c2ccc(C)cc2)csc1NC(=S)NC(=O)c1ccccc1` gave Cycloheximide cs -1.4, NS1 function inh -0.6%, SARS PLpro yeast 3.9%, Pf growth 96h 7.38µM*, Shiga inhibitor 9.5 and Pf growth 48h 10.4µM*.
`O=C(COc1cccc(NC(=O)c2ccco2)c1)c1ccccc1` gave Cycloheximide cs 37.3*, NS1 function inh -75.6%, SARS PLpro yeast -16.6%, Pf growth 96h inconclusive, Shiga inhibitor 62.0* and Pf growth 48h 72.2%.
CCOc1ccc(C(=O)NCC2(c3ccccc3)CCOCC2)cc1 was read as Cycloheximide cs -2.6, NS1 function inh 1.6%, SARS PLpro yeast -1.8%, Pf growth 96h 23.8%, Shiga inhibitor 3.3 and Pf growth 48h 7.5%.
Screening CCOc1ccc(-c2nc(CSCC(=O)N3CCN(C(=O)c4ccco4)CC3)c(C)o2)cc1 returned Cycloheximide cs 24.9*, NS1 function inh -31.2%, SARS PLpro yeast 3.6%, Pf growth 96h inconclusive and Shiga inhibitor 93.9*.
`COc1ccc(OCC(O)CNC(=O)Nc2ccc(F)cc2)cc1` (stereo not given) gave Cycloheximide cs -1.4, NS1 function inh 1.8%, SARS PLpro yeast -0.8%, Pf growth 96h -20.6%, Shiga inhibitor -4.3 and Pf growth 48h -8.4%.
For COc1ccc2oc(C(=O)NC(C)(C)C)c(C)c2c1 the results were Cycloheximide cs 49.3*, SARS PLpro yeast 4.1%, Pf growth 96h 365.9%, Shiga inhibitor 95.8* and Pf growth 48h 427.6%.
Screening O=C(CSc1nc2ccccc2c(=O)n1Cc1ccccc1)NCc1ccco1 returned Cycloheximide cs 2.5, NS1 function inh inconclusive, SARS PLpro yeast 20.8%, Pf growth 96h inconclusive, Shiga inhibitor -3.3 and Pf growth 48h -18.5%.
For CC(OC(=O)c1ccc(-c2ccc([N+](=O)[O-])cc2)o1)C(=O)NC(N)=O (stereo not given) the results were Cycloheximide cs 4.7, NS1 function inh 1.9%, SARS PLpro yeast 5.4%, Pf growth 96h inconclusive, Shiga inhibitor 12.7 and Pf growth 48h 41.2%.
CC1CCN(C(=O)CCc2nnc3ccc(N4CCC5(CC4)OCCO5)nn23)CC1 was read as Cycloheximide cs -2.7, NS1 function inh 5.4%, SARS PLpro yeast -2.2%, Pf growth 96h 10.3%, Shiga inhibitor -3.9 and Pf growth 48h -3.4%.
`CN(C(=O)COC(=O)c1nc(Cl)c(Cl)c(Cl)c1Cl)C1CCS(=O)(=O)C1` (stereo not given) gave Cycloheximide cs 54.4*, NS1 function inh -4.5%, SARS PLpro yeast -0.1%, Pf growth 96h 50.8%[1.15 µM], Shiga inhibitor 60.5 and Pf growth 48h 30.5%[1.15 µM].

Source: PubChem
